Reference: PubChem BioAssay (NCI)
Compounds without any hit were thinned out: in the full panel of roughly 83,000, 20% have a hit.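 Interpretation: 100, growth as untreated; towards 0, rising growth inhibition; 0, no net growth; 0 to -100, cell death. Compounds scoring below 10 were considered active.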 A number with no mark means an inactive call. Activity calls are given as the source filed them.

Key:
Assay in all cases: NCI-60 one-dose screen, 48 h (100 = growth as untreated, 0 = no growth, -100 = all killed)
Settings in all cases: 10 µM unless noted
T-47D breast = system: T-47D breast
BT-549 breast = system: BT-549 breast
MDA-MB-435 melanoma = system: MDA-MB-435 melanoma
SW-620 colon = system: SW-620 colon
MCF7 breast = system: MCF7 breast
HCT-116 colon = system: HCT-116 colon
HCC-2998 colon = system: HCC-2998 colon
KM12 colon = system: KM12 colon

Row | SMILES | growth (T-47D breast) | growth (BT-549 breast) | growth (MDA-MB-435 melanoma) | growth (SW-620 colon) | growth (MCF7 breast) | growth (HCT-116 colon) | growth (HCC-2998 colon) | growth (KM12 colon)
1 | COc1ccc(-c2c(C(=O)NS(C)(=O)=O)n(Cc3cccc(C(F)(F)F)c3)c3ccccc23)cc1 | 87.7% | 92.3% | 97.3% | 95.4% | 91.4% | 84.5% | 108% | 92.8%
2 | CCC12CCC[N+]3([O-])CCC4(C(=Nc5ccccc54)C(O)(C(=O)OC)C1)C23 (stereo not drawn) | 94.8% | 102% | 112% | 95.4% | 116% | 94.5% | 97.8% | 99.6%
3 | c1ccc(Nc2cc(-c3cccnc3)[nH]n2)cc1 | 99.5% | 99.4% | 101% | 115% | 88.9% | 105% | 104% | 96.3%
4 | O=C(/C=C/c1sc(Cl)nc1Cl)c1ccc(F)cc1 | 83.7% | 103% | 101% | 24.7% | 14.4% | 39.4% | 30.4% | 60.8%
5 | COc1cc(C(=O)c2cnc(-c3cccc4[nH]ccc34)[nH]2)cc(OC)c1OC | 70.6% | 40.2% | -34.8% (active) | 19.7% | 22.4% | -8.06% (active) | 20.9% | 4.18% (active)
6 | CC1=NN(c2ccc(S(=O)(=O)O)cc2)C(=O)C1N=Nc1ccc(-c2ccc(N=Nc3ccc(OS(=O)(=O)c4ccc(C)cc4)cc3)c(S(=O)(=O)O)c2)cc1 (stereo not drawn) | 90.3% | 68.4% | 95.1% | 103% | 88.7% | 93.9% | 104% | 105%
7 | Cc1cc(=O)oc2cc(OC(=O)N3CCN(C)CC3)ccc12 | 105% | 112% | 101% | 100% | 89.6% | 99.4% | 110% | 101%
8 | NC1=NC(c2cccc(Br)c2)c2sc3ccc(Cl)cc3c2N1 (stereo not drawn) | 88.8% | 122% | 98.2% | 103% | 75.4% | 97.9% | 114% | 93.7%
9 | COc1cc(/C=C/c2c(C(C)=O)c(C)nc3ccccc23)cc(OC)c1OC | 39.7% | 48.4% | -0.529% (active) | 29.6% | 19.3% | 23.9% | 54.8% | 29.1%
10 | C=C1C(=O)O[C@H]2[C@H]1CC/C(COC(=O)NCCOCCOCC(=O)Nc1ccc(OC)c(C(N)=O)c1O)=C\CC[C@@]1(C)O[C@@H]21 | 47.8% | 68.6% | 53.7% | 18.5% | 32% | 32.8% | 90.4% | 95.2%
11 | COc1cc(C)c(Cc2cnc(N)nc2N)cc1OC | 92.7% | 95.4% | 112% | 102% | 101% | 112% | 108% | 111%
12 | O=C(N/N=C/c1ccc(Cl)cc1)c1ccc(C(F)(F)F)nc1Nc1cccc(C(F)(F)F)c1 | 3.73% (active) | 9.33% (active) | 34.8% | 8.01% (active) | 0.997% (active) | -33.6% (active) | -38.9% (active) | 8.69% (active)
13 | O=C1c2cccc3cccc(c23)C(=O)N1Nc1nc(N2CCOCC2)nc(N2CCN(c3ccccc3)CC2)n1 | 37.3% | 37.8% | -12.6% (active) | 32.6% | 17.9% | 31.2% | 77.6% | 48.5%
14 | COc1ccc(/C=C(/C#N)n2nnc3cccc(F)c32)cc1 | 9.54% (active) | 20.3% | -56.4% (active) | 11.9% | 17.1% | 10.1% | 36% | 5.54% (active)
15 | CC([C@H]1CCC2C3CCC4C[C@@H](NC=O)CC[C@]4(C)C3CC[C@@]21C)N(C)C (stereo partly drawn) | -40.6% (active) | 30.7% | -46.1% (active) | -71.5% (active) | -23.1% (active) | -66.2% (active) | -67.2% (active) | -21.1% (active)
16 | CC1Cc2ccccc2N1NC(=O)c1ccc(Cl)c(S(N)(=O)=O)c1 (stereo not drawn) | 100% | 92.1% | 102% | 105% | 92.2% | 98.2% | 96% | 107%
